Bioassay records as filed in PubChem.
The list is not random: actives were taken first. Their share in the collection is about 4.1%.
UGM FP inh = inhibitors of M. tuberculosis UDP-galactopyranose mutase; P9WIQ1; purified UGM, fluorescence polarization probe displacement; inhibition, % at 10 µM; 320,000 tested, 0.06% active; in the data active = inhibition above about 10%, passing the limit was not always enough
Target sequence (P9WIQ1 whole entry, looked up): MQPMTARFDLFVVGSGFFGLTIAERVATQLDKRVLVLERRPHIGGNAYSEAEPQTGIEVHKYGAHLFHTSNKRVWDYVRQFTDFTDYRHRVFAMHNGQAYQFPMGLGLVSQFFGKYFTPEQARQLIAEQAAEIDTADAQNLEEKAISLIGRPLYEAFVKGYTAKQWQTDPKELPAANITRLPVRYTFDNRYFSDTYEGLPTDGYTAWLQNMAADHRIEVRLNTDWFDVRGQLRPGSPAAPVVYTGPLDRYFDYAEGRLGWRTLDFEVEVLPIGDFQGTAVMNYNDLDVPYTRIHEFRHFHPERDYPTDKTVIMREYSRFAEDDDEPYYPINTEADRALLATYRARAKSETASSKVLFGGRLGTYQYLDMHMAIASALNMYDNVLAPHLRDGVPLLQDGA
RecA splice inh = inhibitors of M. tuberculosis RecA intein splicing | P9WHJ3 | cell-free RecA intein splicing, fluorescence | inhibition, % (concentration not given with the values) | 290,000 tested, 0.75% active | AID 2221; in the data active = inhibition above about 30%;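 also: 0% = vehicle wells and 100% = reference inhibitor control wells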
FBA Mtb inh = inhibitors of M. tuberculosis fructose-bisphosphate aldolase. 360,000 tested, 2.3% active. P9WQA3. purified M. tuberculosis FBA, fluorescence read-out. inhibition, % at 1 µM;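 also: 0% = vehicle and 100% = reference inhibitor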
Rv3671c inh = inhibits the M. tuberculosis serine protease Rv3671c | P9WHR9 | inhibition, % at 5.96 µM | 320,000 tested, 0.048% active; in the data active = inhibition above about 38%;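 also: extracellular domain of Rv3671c used as enzyme; 0% = enzyme with DMSO and 100% = no enzyme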
Vc quorum ag = induces V. cholerae light production without autoinducers. V. cholerae BH1578 lux reporter, luminescence, 6 h. activation, % at 18.7 µM. 350,000 tested, 0.16% active; in the data active = activation mostly above about 9.7%, no sharp cut-off
GDH-TPI counter-1 = GDH-TPI coupled enzyme inhibition counter-screen; GDH-TPI coupled enzyme counterscreen, NADH absorbance; inhibition, % at 4.8 µM; 360,000 tested, 1.2% active; AID 588335; in the data active = inhibition above about 30%;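 also: 0% = DMSO wells and 100% = wells lacking the enzyme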
Mtb FBA confirm = confirmation of M. tuberculosis fructose-bisphosphate aldolase inhibitors; inhibition, % at 1 µM; 5,600 tested, 78% active; shares compounds with FBA Mtb inh; purified M. tuberculosis FBA, fluorescence read-out;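 also: 0% = vehicle wells and 100% = reference inhibitor wells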
GDH-TPI counter-2 = GDH-TPI inhibition counter-screen for FBA inhibitors; inhibition, % at 1 µM; GDH-TPI coupled enzyme counterscreen, fluorescence; shares compounds with FBA Mtb inh; 5,600 tested, 81% active; in the data active = inhibition above about 10%
* = called active by the depositor; i = inactive; / = not tested or not shown; + = active, no number. Rule as the data show it, unless noted: active = inhibition above about 27%; inactive = the rest.

SMILES	UGM FP inh	RecA splice inh	FBA Mtb inh	Rv3671c inh	Vc quorum ag	GDH-TPI counter-1	Mtb FBA confirm	GDH-TPI counter-2
O=C(/C=C/c1ccccc1)NC(=S)Nc1ccccc1	-1	2	27*	1	-1	25	6	-1
CCOC(=O)c1[nH]c2ccc(OCC)cc2c1NC(=O)CN1CCN(c2ccccc2)CC1	-1	0	13	-1	i	-6	/	/
O=c1cc(-c2ccccc2)[nH]c2ccccc12	-1	-3	4	2	0	11	/	/
Cc1ccc2nc(-c3ccc(N4C(=N)SC5CS(=O)(=O)CC54)cc3)sc2c1 (stereo unspecified)	-1	-1	48*	-4	-1	20	80*	66*
CCCc1cc(=O)oc2cc(C)cc(OCC(=O)NC(Cc3ccc(Cl)cc3)C(=O)O)c12 (stereo unspecified)	0	-3	70*	-2	-1	5	3	0
Cc1cc(=O)oc2cc(OC(C)C(=O)NCCCn3ccnc3)ccc12 (stereo unspecified)	0	-1	16	-3	0	11	/	/
CSc1ccc(CN(C)C(=O)C2CCN(C(=O)Nc3ccccc3)CC2)cc1	1	/	3	-4	-6	3	/	/
CC(=O)Nc1ccc(S(=O)(=O)N2CCN=C2SCc2ccc([N+](=O)[O-])cc2)cc1	1	2	-2	1	0	-1	/	/
CS(=O)(=O)c1ccc2nc(NC(=O)c3cccc(NS(=O)(=O)c4ccc(F)c(F)c4)c3)sc2c1	-3	-1	29*	-161	0	10	151*	139*
CC(C)n1c(SCC(=O)Nc2nncs2)nnc1-c1ccco1	1	0	/	1	/	/	/	/
CCOC(=O)Cc1csc(N/N=C\c2ccccc2OC)n1	0	-1	2	0	-1	22	/	/
Oc1ccc(/C=N/Nc2ccccc2)cc1	2	2	-2	-2	-1	2	/	/
CCCN(CCC)CCNC(=O)c1cc2c(=O)n(CC)c3ccccc3c2s1	0	-4	28*	-1	0	22	63*	55*
COC(=O)c1ccc(CNc2ccc(C(C)=O)cc2)cc1	/	/	-2	/	/	/	/	/
O=C(Nc1nnc([C@@H]2C[C@H](O)[C@@H](CO)O2)s1)Nc1ccc(F)cc1F	/	/	-1	/	-1	7	/	/
CC(C)c1ccc(S(=O)(=O)N2CCN(C(=O)c3cccc(S(=O)(=O)N4CCOCC4)c3)CC2)cc1	/	/	-3	/	i	3	/	/
O=S(=O)(Nc1ccc(-c2cn3cccnc3n2)cc1)c1ccccc1	1	2	64*	-6	0	16	10	-7
COC(=O)c1scc2c(=O)cc(C(F)(F)F)[nH]c12	-1	i	29*	7	i	-3	/	+
COC(=O)c1cc(COc2ccc3c(c2)oc(=O)c2ccccc23)c(C)o1	3	-3	32*	-4	i	6	107*	81*
CCOC(=O)c1[nH]c2ccc(OC)cc2c1C	3	0	24	1	1	7	/	/
CCn1cc(/C=C(\NC(=O)c2ccc(OC)c(OC)c2)C(=O)N2CCOCC2)c2ccccc21	3	4	-3	-7	-1	28	/	/
Cc1c(C)c2ccc(OCC(=O)Nc3ccc(CN4CCOCC4)cc3)cc2oc1=O	-1	1	47*	0	1	10	88*	86*
COc1ccc(/C=N/NC(=O)c2cc3c(ccc4ccccc43)o2)cc1OC	-1	-5	7	/	0	26	/	/
